# Assay results taken from PubChem BioAssay (EPA / NIEHS).
# Records with an inconclusive call do not appear. The source made the active and inactive calls. How the source made its calls: active means hit-call score of the fitted dose curve at least 0.9, where 1 is the maximum; inconclusive means response in the unintended direction; inactive means score below 0.9.
# How the values were obtained:
# [1] = STM_H9_NormalizedViability: Cytotoxicity Assessment at 120 hours in the Stemina devTOX quickPredict H9 human embryonic stem cell (hESC)-based Assay (AID 2283784)
# Summary of the method: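 Undifferentiated H9 hESCs kept pluripotent were exposed to compound, with media and chemical replaced every 24h. CellTiter-Fluor protease-substrate fluorescence was background-corrected and normalized per plate to the 0.1% DMSO vehicle; signal loss indicates reduced viability.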
# [2] = tested on: turtle Androgen Receptor (AR), gene 101947425; experiment: ATG_trAR_XSP1: Attagene TRANS-FACTORIAL Multi-Species (XSP1) HepG2 Assay for turtle Androgen Receptor (AR) (AID 2283786)
# Experimental: ATG_XSP1_multi-species_TRANS is a cell-based, multiplexed assay created by modifying the existing Attagene TRANS-FACTORIAL system to include a panel of nuclear receptors from some or all the following species: human (Homo sapiens), mouse (Mus musculus), frog (Xenopus laevis), zebrafish (Danio rerio), chicken (Gallus gallus), and turtle (Chrysemys picta). The ECOTOX-FACTORIAL format uses HepG2, a human liver cell line, with measurements taken at 24 hours after chemical dosing in a 24-well plate. Xsp1 included 3 nM 6-alpha-fluorotestosterone to partially stimulate the androgen receptor.ATG_trAR_XSP1 is one of 29 assay components measured or calculated from the ATG_XSP1_multi-species_TRANS assay. It is designed to make measurements of mRNA induction, a form of inducible reporter, as detected with fluorescence intensity signals by Reverse transcription polymerase chain reaction (RT-PCR) and Capillary electrophoresis technology.The assay endpoint ATG_trAR_XSP1 was analyzed in the positive analysis fitting direction relative to DMSO as the negative control and baseline of activity. Using a type of inducible reporter, measures of mRNA for gain-of-signal activity can be used to understand the reporter gene at the transcription factor-level as they relate to the gene AR. Furthermore, this assay endpoint can be referred to as a primary readout, because this assay has produced multiple assay endpoints where this one serves a reporter gene function. To generalize the intended target to other relatable targets, this assay endpoint is annotated to the nuclear receptor intended target family, where the subfamily is steroidal.
# (§1) Human liver HepG2 cells are transiently transfected with multiple reporter transcription units (MRTUs) in 6-well plates using FuGene 6 reagent (Roche; 3 ml FuGene/1 mg DNA). The MRTU constructs are regulated by a cis-regulating element (promoter). […] A major difference between the CIS and TRANS system is that in CIS activities of endogenous TFs are measured, whereas the TRANS assay evaluates changes in activities of exogenous, chimeric NR-Gal4 proteins. […] At the end of 24 hour incubation, total RNA was isolated using TriZol reagent (Invitrogen). The isolated RNA is then reverse-transcribed using oligo(dT) primer and Mo-MLV reverse transcriptase (Invitrogen) with DNAse I (Ambion) treatment for 30 min. The one-tenth of the produced cDNA was amplified by PCR using Taq DNA polymerase (Invitrogen) and two reporter sequence-specific primers. The PCR products were fluorescently labeled by primer extension with 6-arboxyfluorescein (6-FAM) 5'-labeled reporter sequence-specific primer (2 min at 95 C, 20 s at 68 C and 10 min at 72 C) and these products were digested with 5U of HpaI (New England Biolabs) for 2h at 37 C. The fragments were purified using Qiaquick PCR columns (Qiagen), analyzed on an ABI 3130xL genetic analyzer (Applied Biosystems) with peak positions identified by using a set of X-rhodamine (ROX)-labeled MapMarker1000 molecular weight standards (BioVentures). The raw capillary electrophoresis data was processed using Attagraph software (Attagene).
# [3] = biological target: Estrogen receptor beta (Homo sapiens) (UniProt Q92731); experiment: ATG_hERb_XSP1: Attagene TRANS-FACTORIAL Multi-Species (XSP1) HepG2 Assay for human Estrogen Receptor (ESR2) (AID 2283788)
# Summary of the method: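 Read-out: reporter mRNA induction by RT-PCR, HpaI digestion and capillary electrophoresis fluorescence, fitted in positive direction relative to DMSO baseline. Human liver HepG2 cells expressing ERβ-Gal4 fusion, dosed 24 h, medium containing 3 nM 6-alpha-fluorotestosterone.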
# [4] = ATG_M_06_XSP1: Attagene TRANS-FACTORIAL Multi-Species (XSP1) HepG2 Assay for M06 Transcription Factor (Internal Marker) (AID 2283790)
# Summary of the method: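 Transfected HepG2 multi-reporter system treated 24 h in the presence of 3 nM 6-alpha-fluorotestosterone. The M06 internal marker transcript was quantified by RT-PCR with capillary electrophoresis as a background control, and gain of signal was scored versus DMSO.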
# [5] = ATG_M_61_XSP1: Attagene TRANS-FACTORIAL Multi-Species (XSP1) HepG2 Assay for M61 Transcription Factor (Internal Marker) (AID 2283797)
# Summary of the method: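 HepG2 cells transiently transfected with multiplexed GAL4-driven reporter units, dosed 24 h with 3 nM 6-alpha-fluorotestosterone present. Reporter mRNA quantified by RT-PCR, 6-FAM labelling, HpaI digestion and capillary electrophoresis; internal-marker background control, gain of signal versus DMSO.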
# AR (gene 367) = AR (gene 367) (UniProt P10275); experiment: ACEA_AR_antagonist_80hr: ACEA Biosciences xCELLigence Real-Time Cell Analysis on Androgen Receptor Antagonism for Proliferation (AID 2283787);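 further: 22Rv1 human prostate cancer cells with growth followed by electrical impedance; hits lower the impedance growth signal relative to DMSO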
# Summary of the method: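 Impedance readout (RT-CES), 80 h post-dose; loss-of-signal vs DMSO baseline. 22Rv1 cells in assay medium. Compounds: 8-pt 1:4 series, max 100 uM final, up to 0.5% DMSO; n = 2.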
# [6] = biological target: GAL4 Transcription Factor (Internal Marker), GAL4 (gene 855828) (UniProt P04386); experiment: ATG_GAL4_XSP1: Attagene TRANS-FACTORIAL Multi-Species (XSP1) HepG2 Assay for GAL4 Transcription Factor (Internal Marker) (AID 2283789)
# Summary of the method: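 HepG2 cells transiently transfected with multiplexed GAL4-UAS reporter units were exposed for 24 h with 3 nM 6-alpha-fluorotestosterone present. Reporter mRNA was quantified by RT-PCR, FAM labelling, HpaI digestion and capillary electrophoresis; background-control readout, gain-of-signal versus DMSO.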
# [7] = ATG_M_19_XSP1: Attagene TRANS-FACTORIAL Multi-Species (XSP1) HepG2 Assay for M19 Transcription Factor (Internal Marker) (AID 2283798)
# Summary of the method: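 HepG2 cells transiently transfected with multiplexed GAL4-UAS reporter units, dosed 24 h with 3 nM 6-alpha-fluorotestosterone present for partial AR stimulation. Reporter mRNA measured by RT-PCR with capillary electrophoresis; gain-of-signal fitted relative to DMSO.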
# [8] = ATG_M_32_XSP1: Attagene TRANS-FACTORIAL Multi-Species (XSP1) HepG2 Assay for M32 Transcription Factor (Internal Marker) (AID 2283799)
# Experimental: ATG_XSP1_multi-species_TRANS is a cell-based, multiplexed assay created by modifying the existing Attagene TRANS-FACTORIAL system to include a panel of nuclear receptors from some or all the following species: human (Homo sapiens), mouse (Mus musculus), frog (Xenopus laevis), zebrafish (Danio rerio), chicken (Gallus gallus), and turtle (Chrysemys picta). The ECOTOX-FACTORIAL format uses HepG2, a human liver cell line, with measurements taken at 24 hours after chemical dosing in a 24-well plate. Xsp1 included 3 nM 6-alpha-fluorotestosterone to partially stimulate the androgen receptor.ATG_M_32_XSP1 is one of 29 assay components measured or calculated from the ATG_XSP1_multi-species_TRANS assay. It is designed to make measurements of mRNA induction, a form of inducible reporter, as detected with fluorescence intensity signals by Reverse transcription polymerase chain reaction (RT-PCR) and Capillary electrophoresis technology.This assay endpoint, ATG_M_32_XSP1, was analyzed in the positive analysis fitting direction relative to DMSO as the negative control and baseline of activity. Using a type of inducible reporter, measures of mRNA for gain-of-signal activity can be used to understand the background control at the transcription factor-level as they relate to the gene. Furthermore, this assay endpoint can be referred to as a secondary readout, because this assay has produced multiple assay endpoints where this one serves a background control function. To generalize the intended target to other relatable targets, this assay endpoint is annotated to the background measurement intended target family, where the subfamily is internal marker.
# as §1, with “The one-tenth of the produced cDNA was amplified by PCR using Taq DNA polymerase (Invitrogen) and two reporter sequence-specific primers. The PCR products were fluorescently labeled by primer extension with 6-arboxyfluorescein (6-FAM) 5'-labeled reporter sequence-specific primer (2 min at 95 C, 20 s at 68 C and 10 min at 72 C) and these products were digested with 5U of HpaI (New England Biolabs) for 2h at 37 C.” left out, “The raw capillary electrophoresis data was processed using Attagraph software (Attagene).” left out
# Chain of Estrogen receptor beta (Homo sapiens) (Q92731 whole entry, looked up, the tested form may be a part): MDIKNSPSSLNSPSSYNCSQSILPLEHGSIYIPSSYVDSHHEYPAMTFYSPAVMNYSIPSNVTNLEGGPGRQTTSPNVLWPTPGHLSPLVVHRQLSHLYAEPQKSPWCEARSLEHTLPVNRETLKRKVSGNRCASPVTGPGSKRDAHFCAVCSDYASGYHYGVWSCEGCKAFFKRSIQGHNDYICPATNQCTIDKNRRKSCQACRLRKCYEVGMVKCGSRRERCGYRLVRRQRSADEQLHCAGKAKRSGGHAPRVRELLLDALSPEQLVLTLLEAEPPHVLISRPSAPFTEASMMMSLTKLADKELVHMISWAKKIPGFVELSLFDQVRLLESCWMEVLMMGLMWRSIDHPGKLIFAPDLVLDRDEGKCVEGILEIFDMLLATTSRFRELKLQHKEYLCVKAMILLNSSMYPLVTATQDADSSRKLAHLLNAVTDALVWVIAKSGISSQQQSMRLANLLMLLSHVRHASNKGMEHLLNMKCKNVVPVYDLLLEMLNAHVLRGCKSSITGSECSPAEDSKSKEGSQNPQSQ
# Chain of GAL4 Transcription Factor (Internal Marker), GAL4 (gene 855828) (P04386 whole entry, looked up, the tested form may be a part): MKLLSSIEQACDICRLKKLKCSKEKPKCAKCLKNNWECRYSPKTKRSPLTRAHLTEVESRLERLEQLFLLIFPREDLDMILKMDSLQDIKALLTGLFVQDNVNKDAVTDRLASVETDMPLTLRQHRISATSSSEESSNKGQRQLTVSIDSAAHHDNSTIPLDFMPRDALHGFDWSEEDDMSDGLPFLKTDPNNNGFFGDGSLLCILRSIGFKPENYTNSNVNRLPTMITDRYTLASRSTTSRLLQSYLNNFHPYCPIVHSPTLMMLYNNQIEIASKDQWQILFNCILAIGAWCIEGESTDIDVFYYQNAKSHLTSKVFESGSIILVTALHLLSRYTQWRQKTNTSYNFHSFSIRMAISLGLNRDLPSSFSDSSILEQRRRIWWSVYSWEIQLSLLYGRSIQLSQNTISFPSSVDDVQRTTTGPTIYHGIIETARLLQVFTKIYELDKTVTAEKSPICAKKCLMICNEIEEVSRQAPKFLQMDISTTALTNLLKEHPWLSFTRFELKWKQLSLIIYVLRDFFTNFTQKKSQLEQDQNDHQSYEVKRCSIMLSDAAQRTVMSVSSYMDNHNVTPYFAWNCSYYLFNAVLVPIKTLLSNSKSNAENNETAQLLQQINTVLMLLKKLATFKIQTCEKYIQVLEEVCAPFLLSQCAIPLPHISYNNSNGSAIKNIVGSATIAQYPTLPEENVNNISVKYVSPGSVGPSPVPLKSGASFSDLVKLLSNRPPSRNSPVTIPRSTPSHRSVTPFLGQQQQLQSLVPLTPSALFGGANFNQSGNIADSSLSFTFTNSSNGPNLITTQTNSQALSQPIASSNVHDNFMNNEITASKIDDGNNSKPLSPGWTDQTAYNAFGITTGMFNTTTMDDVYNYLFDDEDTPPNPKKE
# Chain of AR (gene 367) (P10275 whole entry, looked up): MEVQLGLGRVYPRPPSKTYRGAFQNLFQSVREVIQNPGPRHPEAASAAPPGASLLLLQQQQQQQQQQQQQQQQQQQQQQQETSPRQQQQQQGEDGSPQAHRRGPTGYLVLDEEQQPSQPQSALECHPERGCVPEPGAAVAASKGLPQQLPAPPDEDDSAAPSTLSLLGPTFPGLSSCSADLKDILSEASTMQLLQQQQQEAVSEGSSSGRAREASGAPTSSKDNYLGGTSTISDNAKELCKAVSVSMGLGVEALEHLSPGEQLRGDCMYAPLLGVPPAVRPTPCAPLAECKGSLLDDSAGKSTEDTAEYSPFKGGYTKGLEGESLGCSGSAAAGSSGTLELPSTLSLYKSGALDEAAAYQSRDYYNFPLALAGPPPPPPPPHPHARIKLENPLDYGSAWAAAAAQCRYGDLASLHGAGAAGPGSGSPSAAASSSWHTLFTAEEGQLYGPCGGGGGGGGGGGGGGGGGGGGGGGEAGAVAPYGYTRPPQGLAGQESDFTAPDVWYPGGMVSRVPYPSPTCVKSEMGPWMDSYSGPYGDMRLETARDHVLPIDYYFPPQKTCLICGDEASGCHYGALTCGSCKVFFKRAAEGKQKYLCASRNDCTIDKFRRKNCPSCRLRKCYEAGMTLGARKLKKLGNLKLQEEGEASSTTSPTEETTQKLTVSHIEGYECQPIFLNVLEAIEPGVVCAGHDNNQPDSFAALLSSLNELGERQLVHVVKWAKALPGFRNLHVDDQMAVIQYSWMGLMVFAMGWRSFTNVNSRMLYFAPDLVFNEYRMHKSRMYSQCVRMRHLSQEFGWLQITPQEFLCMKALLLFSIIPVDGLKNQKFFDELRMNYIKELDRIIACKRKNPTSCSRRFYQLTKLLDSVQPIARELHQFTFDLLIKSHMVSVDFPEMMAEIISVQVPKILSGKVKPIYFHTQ
smiles,measurement,setting,value
COc1nc(NC(C)C)nc(NC(C)C)n1,outcome,[1],inactive
CCNc1nc(Cl)nc(NC(C)C)n1,outcome,[1],inactive
C#CCOS(=O)OC1CCCCC1Oc1ccc(C(C)(C)C)cc1 (configuration not stated),AC50,[1],3.86 µM (active)
same,AC50,[2],1.6 µM (active)
same,AC50,[3],24.2 µM (active)
same,outcome,[4],inactive
same,outcome,[5],inactive
CCCCNC(=O)n1c(NC(=O)OC)nc2ccccc21,AC50,[1],7.21 µM (active)
same,AC50,AR (gene 367),71.7 µM (active)
COc1ccc(C(c2ccc(OC)cc2)C(Cl)(Cl)Cl)cc1,outcome,[3],inactive
same,outcome,[6],inactive
same,outcome,[4],inactive
same,outcome,[5],inactive
same,outcome,[7],inactive
Cc1cc(Cl)ccc1OCC(=O)O,outcome,AR (gene 367),inactive
CCOC(=O)CC(SP(=S)(OC)OC)C(=O)OCC (configuration not stated),AC50,[1],78.9 µM (active)
same,AC50,AR (gene 367),88.6 µM (active)
CCCN(CCC)c1c([N+](=O)[O-])cc(S(N)(=O)=O)cc1[N+](=O)[O-],outcome,[2],inactive
same,AC50,[3],14.8 µM (active)
same,AC50,[6],49.1 µM (active)
same,outcome,[4],inactive
same,outcome,[5],inactive
same,AC50,[8],54.4 µM (active)
CCCCOC(=O)c1ccccc1C(=O)OCCCC,AC50,[1],50 µM (active)
same,outcome,[6],inactive
same,outcome,[7],inactive
same,outcome,[8],inactive
COC(=O)c1ccccc1C(=O)OC,outcome,[1],inactive
COC(=O)N(OC)c1ccccc1COc1ccn(-c2ccc(Cl)cc2)n1,AC50,[1],0.5 µM (active)
same,outcome,[3],inactive
same,outcome,[6],inactive
same,outcome,[4],inactive
same,outcome,[5],inactive
CC1COC(Cn2cncn2)(c2ccc(Oc3ccc(Cl)cc3)cc2Cl)O1 (configuration not stated),AC50,[1],6.39 µM (active)
CCCC1COC(Cn2cncn2)(c2ccc(Cl)cc2Cl)O1 (configuration not stated),AC50,[1],71.2 µM (active)
same,AC50,AR (gene 367),76.1 µM (active)
same,outcome,[7],inactive
same,outcome,[8],inactive
CCOP(=S)(OCC)SCn1c(=O)oc2cc(Cl)ccc21,outcome,[4],inactive
same,outcome,[5],inactive
same,outcome,[7],inactive
C=CCC1=C(C)[C@@H](OC(=O)[C@@H]2[C@@H](C=C(C)C)C2(C)C)CC1=O,outcome,[1],inactive
CC(C)(C)c1ccc(CSc2cnn(C(C)(C)C)c(=O)c2Cl)cc1,AC50,[1],0.12 µM (active)
same,outcome,[2],inactive
same,outcome,[3],inactive
same,outcome,[4],inactive
same,outcome,[5],inactive
